In publication PMC4336329 (PLoS ONE, 2015):
The campaign covered roughly 310,000 compounds. About 14,000 (4.5%) showed an effect of 50% or more. Effects have a minus sign here. Shown is part of a subset that was picked to be rich in strong results.

Target: human ether-à-go-go-related gene (hERG) potassium channel (human, UniProt Q12809)
Test: primary screen, population patch clamp on CHO cells stably expressing hERG; higher = less effect of the substance
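Note: peak tail current of the secondary pulse compared with the same well before compound.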

human ether-à-go-go-related gene (hERG) potassium channel, sequence (Q12809 whole entry, looked up): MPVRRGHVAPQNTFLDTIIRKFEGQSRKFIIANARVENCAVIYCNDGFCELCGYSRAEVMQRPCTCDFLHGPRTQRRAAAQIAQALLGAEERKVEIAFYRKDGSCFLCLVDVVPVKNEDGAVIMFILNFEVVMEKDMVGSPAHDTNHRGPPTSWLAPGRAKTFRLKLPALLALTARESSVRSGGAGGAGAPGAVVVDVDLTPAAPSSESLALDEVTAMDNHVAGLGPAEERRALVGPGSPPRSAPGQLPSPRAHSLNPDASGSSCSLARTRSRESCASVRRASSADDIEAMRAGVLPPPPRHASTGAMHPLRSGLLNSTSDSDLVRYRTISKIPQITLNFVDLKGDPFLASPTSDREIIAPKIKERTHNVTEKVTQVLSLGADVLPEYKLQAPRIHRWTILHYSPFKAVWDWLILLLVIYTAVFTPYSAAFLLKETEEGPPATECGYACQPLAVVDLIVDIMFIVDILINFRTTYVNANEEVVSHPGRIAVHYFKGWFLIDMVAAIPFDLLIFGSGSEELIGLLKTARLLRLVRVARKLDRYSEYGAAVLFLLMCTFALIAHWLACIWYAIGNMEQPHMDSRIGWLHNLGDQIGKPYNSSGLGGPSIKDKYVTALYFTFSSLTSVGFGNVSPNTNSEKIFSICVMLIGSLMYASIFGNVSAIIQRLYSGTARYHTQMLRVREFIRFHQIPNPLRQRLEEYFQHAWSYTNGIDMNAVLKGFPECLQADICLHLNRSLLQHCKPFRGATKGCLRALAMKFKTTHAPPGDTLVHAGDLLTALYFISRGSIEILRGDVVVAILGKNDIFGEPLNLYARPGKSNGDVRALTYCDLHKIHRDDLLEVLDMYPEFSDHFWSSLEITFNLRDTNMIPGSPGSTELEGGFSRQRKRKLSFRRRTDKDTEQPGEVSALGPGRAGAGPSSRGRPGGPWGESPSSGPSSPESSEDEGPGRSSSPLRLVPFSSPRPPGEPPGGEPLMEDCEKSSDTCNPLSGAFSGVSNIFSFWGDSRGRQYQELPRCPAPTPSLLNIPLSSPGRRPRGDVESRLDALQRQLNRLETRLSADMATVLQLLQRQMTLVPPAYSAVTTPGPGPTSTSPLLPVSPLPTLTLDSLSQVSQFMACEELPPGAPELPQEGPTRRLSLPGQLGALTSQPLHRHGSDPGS

SMILES	hERG current change (%, negative = inhibition) at 10uM [%]
CC1CCCCN1CCNc1nc(=S)[nH]c2ccccc12 (stereo not shown)	-67.5
CCOC(=O)c1cnc2ccc(OC)cc2c1Nc1ccc2c(c1)OCCO2	1.43
CCOc1ccc(N2C(=O)C3CCCN3C2=O)cc1 (stereo not shown)	10.1
CN(Cc1ccc(-n2cccn2)cc1)Cc1nc(-c2cnccn2)no1	-58.2
COc1ccc(CN(C(=S)Nc2ccccc2)C2CC(=O)N(c3ccc(F)cc3)C2=O)cc1 (stereo not shown)	26.5
COc1ccc(CN2C(=O)CCC2(C)C(=O)NC2CCCCCC2)cc1 (stereo not shown)	-13.8
CCOC(=O)N1CCN(S(=O)(=O)c2ccc(C(=O)N(CCCN(C)C)c3nc4c(F)cc(F)cc4s3)cc2)CC1.Cl	-51.3
CCOc1ccc(CCNC(=O)COC(=O)C2CCN(c3ccc(C(F)(F)F)cn3)CC2)cc1OCC	-10.9
CN1CCc2c(sc(NC(=O)c3ccc(C(=O)c4ccccc4)cc3)c2C(N)=O)C1.Cl	11.5
Cc1cccc(N(CC(O)CON=C2c3ccccc3-c3ccccc32)S(C)(=O)=O)c1 (stereo not shown)	15.1
COc1ccc(OC)c(/C=C/C(=O)OCC(=O)Nc2nnc(-c3ccccc3)o2)c1	-3.14
Cc1ccc(NCC(=O)N/N=C/c2ccc(OC(=O)c3ccco3)cc2)cc1	1.76
Cn1c(CNC(=O)c2ccccc2F)nnc1SCC(=O)N1CCN(c2ccccc2)CC1	-8.2
Cc1cc(C)cc(N=C2NC(=O)CS2)c1	0.159
O=C(c1ccc(N2CCN(S(=O)(=O)c3ccccc3)CC2)c([N+](=O)[O-])c1)N1CCOCC1	-35.1
Cc1c(C(=O)O)sc2c1c(=O)n(Cc1ccccc1)c(=O)n2C	23.2
Cc1ccc(CNC(=O)CCCNS(=O)(=O)c2cccc3nonc23)cc1	-11.4
N#CCCN1CCCc2cc(N=Nc3ccc(C(F)(F)F)cc3)ccc21	13.4
CC(C)CN(C(=O)COC(=O)Cc1ccc(Cl)cc1)c1c(N)n(Cc2ccccc2)c(=O)[nH]c1=O	5.02
Cc1cccc(-n2nnnc2SCC(=O)Nc2ccc(N3CCN(C)CC3)cc2)c1	-55
O=C(/C=C\c1ccccc1OC(=O)c1ccccc1F)c1cc2ccccc2o1	-3.12
COc1ccc(C(CCN(Cc2ccc(OC)c(OC)c2)C(C)=O)c2ccccc2)cc1 (stereo not shown)	-33.9

SMILES	hERG current change (%, negative = inhibition) at 10uM [%]
CC1(C)CC(=O)C=C(c2cccc3c2oc2ccccc23)C1	-2.67
COc1cc(NC(=O)CN2CCN(Cc3ccc4c(c3)OCO4)CC2)cc(OC)c1.O=C(O)C(=O)O	-47
CN1CCN(c2nnc(-c3ccc(Cl)cc3)c3ccccc23)CC1	-45.7
CN(C)c1nnnn1-c1ccc(Cl)cc1Cl	0.276
CCCOc1ccc(NC(=O)CC2C(=O)OCC3CCCCN32)cc1 (stereo not shown)	-4.12
Cc1ccc(-c2cc(C(=O)NCCCn3ccnc3)c3cc(Br)ccc3n2)o1	-73.8
CN(C)CCN(Cc1ccc(Cl)cc1)c1ccccn1.Cl	-74.4
Cc1ccc(C(=O)Nc2ccc(SC(F)F)cc2)s1	24.4
CC(C)(C)NC(=O)CSc1nnc(-c2ccco2)n1Cc1ccco1	-5.83
O=C(Nc1nc2ccccc2[nH]1)c1ccc(OC(F)F)cc1	-11
O=C(/C=C/c1ccc2c(c1)OCO2)c1c(O)n(CCc2ccccc2)c(=O)[nH]c1=O	1.79
COc1ccc(C)cc1NC(=O)CSc1nnc(-c2ccccn2)n1Cc1ccco1	-15.8
O=C(NCCCn1ncc2ccccc21)c1cc(COc2c(F)cccc2F)on1	6.73
COc1cc(C)c(C(=O)Oc2cc(C)c(C(=O)O)c(O)c2)c(O)c1	11.5
O=C(CNc1cccc2ccccc12)N/N=C/c1cccc(Oc2ccccc2)c1	18.2
OC1CCN(Cc2cn(Cc3ccccc3)nc2-c2cc3ccccc3o2)CC1	-50.7
COc1ccc(N2CCN(C(=S)NC(=O)c3cccs3)CC2)c([N+](=O)[O-])c1	-47.8
CC1CCCN(C(=O)C(=O)Nc2ccc3nc4n(c(=O)c3c2)CCCCC4)C1 (stereo not shown)	-17.8
CN(C)CCNC(=O)NC(=O)c1ccc(Cl)cc1	-14.7
Cc1nc2ccccc2c2oc(C(=O)N3CCC(N4CCCCC4)CC3)cc12	-38.8
O=C1C2CC=CCC2C(=O)N1c1n[nH]c(Cc2ccccc2)n1 (stereo not shown)	2.31
